Data taken from PubChem BioAssay AID1159580 (chemical genetic matrix, 2015).
Screen size: about 5,500 compounds; about 2,000 (36%) were called active. Roughly 18% stayed inconclusive and do not appear here. Rule as the data show it: active = normalized growth mostly below about 0.91 (no sharp cut-off); inconclusive = no clear call, values can overlap the other calls; inactive = mostly above about 0.92. This is one part of the list.

Experiment: chemical genetic growth profiling, strain panel (AID 1159580);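 also: tested at 20 µM; growth read once vehicle control cultures reached saturation at 30 °C; 1 = growth at the plate median or of vehicle wells; lower values mean less growth of the strain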
Conditions: S. cerevisiae deletion strains, growth OD

Measured: normalized growth

COc1ccc(CNC(=O)/C=C/c2ccc3[nH]cc(CCN(C)C)c3c2)cc1
inactive: locus YAL040C, strain CLN3, active compounds read low 1.1 | locus YCL061C, strain MRC1 (second series), active compounds read low 0.991 | locus YER002W, strain NOP16, active compounds read low 0.997 | locus YGR078C, strain PAC10, active compounds read low 0.987 | locus YMR263W, strain SAP30, active compounds read low 0.98 | locus YNL153C, strain GIM3, active compounds read low 0.985 | locus YNL175C, strain NOP13, active compounds read low 1.01 | locus YNL197C, strain WHI3, active compounds read low 1 | locus YNL224C, strain SQS1, active compounds read low 0.986 | locus YOR083W, strain WHI5 (second series), active compounds read low 1.01

COC(=O)CC1C(C)(C(=O)c2ccoc2)CC2OCC34C(CC(=O)OC)C5(C)CC36OC3(C)OC1(C(OC(C)=O)C6(OC(C)=O)C5OC(=O)C(C)C)C24O3 (configuration not stated)
inactive: locus YAL021C, strain ccr4, active compounds read low 0.995 | locus YAL026C, strain drs2, active compounds read low 0.967 | locus YAL030W, strain snc1, active compounds read low 0.975 | locus YBL061C, strain skt5, active compounds read low 0.978 | locus YBR009C, strain hhf1, active compounds read low 0.949 | locus YBR023C, strain chs3, active compounds read low 0.987 | locus YBR171W, strain sec66, active compounds read low 0.981 | locus YBR231C, strain swc5, active compounds read low 0.993 | locus YBR279W, strain paf1, active compounds read low 0.996 | locus YCL011C, strain gbp2, active compounds read low 0.972 | locus YCL016C, strain dcc1, active compounds read low 0.99 | locus YCL061C, strain MRC1, active compounds read low 0.995 | locus YCL069W, strain vba3, active compounds read low 0.979 | locus YCR088W, strain abp1, active compounds read low 0.983 | locus YDL005C, strain med2, active compounds read low 0.97 | locus YDL040C, strain nat1, active compounds read low 0.986 | locus YDR001C, strain nth1, active compounds read low 0.986 | locus YDR069C, strain doa4, active compounds read low 0.99 | locus YDR137W, strain rgp1, active compounds read low 0.975 | locus YDR159W, strain sac3, active compounds read low 0.968 | locus YDR195W, strain ref2 0.944 | locus YDR297W, strain sur2, active compounds read low 0.978 | locus YDR334W, strain swr1, active compounds read low 0.969 | locus YDR335W, strain msn5, active compounds read low 0.987 | locus YDR392W, strain spt3, active compounds read low 0.911 | locus YEL003W, strain gim4, active compounds read low 0.971 | locus YEL037C, strain rad23, active compounds read low 0.967 | locus YEL061C, strain CIN8 (second series), active compounds read low 0.975 | locus YER015W, strain faa2, active compounds read low 0.987 | locus YER016W, strain bim1, active compounds read low 0.98 | locus YER111C, strain swi4, active compounds read low 0.959 | locus YER155C, strain BEM2 (second series), active compounds read low 1.01 | locus YFR010W, strain ubp6, active compounds read low 0.978 | locus YGL167C, strain pmr1, active compounds read low 0.959 | locus YGL173C, strain kem1, active compounds read low 0.97 | locus YGL227W, strain vid30, active compounds read low 0.97 | locus YGL240W, strain doc1, active compounds read low 0.988 | locus YGL253W, strain hxk2, active compounds read low 0.966 | locus YHR013C, strain ard1, active compounds read low 0.952 | locus YHR027C, strain rpn1, active compounds read low 0.985 | locus YHR142W, strain chs7, active compounds read low 0.994 | locus YJL092W, strain hpr5, active compounds read low 0.987 | locus YJL095W, strain BCK1 (second series), active compounds read low 0.993 | locus YJL115W, strain asf1, active compounds read low 0.988 | locus YJL129C, strain trk1, active compounds read low 0.975 | locus YJL154C, strain vps35, active compounds read low 0.984 | locus YJL164C, strain tpk1, active compounds read low 1 | locus YJL166W, strain qcr8, active compounds read low 0.996 | locus YJL187C, strain SWE1, active compounds read low 0.984 | locus YKL160W, strain elf1, active compounds read low 1.01 | locus YKR026C, strain gcn3, active compounds read low 0.976 | locus YKR091W, strain srl3, active compounds read low 0.96 | locus YLL001W, strain dnm1, active compounds read low 1.01 | locus YLL026W, active compounds read low 0.993 | locus YLL041C, strain sdh2, active compounds read low 0.996 | locus YLR027C, strain aat2, active compounds read low 0.982 | locus YLR221C, strain rsa3, active compounds read low 0.999 | locus YLR258W, strain gsy2, active compounds read low 0.964 | locus YLR262C, strain YPT6 (second series), active compounds read low 0.983 | locus YLR320W, strain mms22, active compounds read low 0.993 | locus YLR342W, strain FKS1, active compounds read low 0.963 | locus YLR357W, strain rsc2, active compounds read low 1.02 | locus YLR370C, strain arc18, active compounds read low 0.981 | locus YLR384C, strain iki3, active compounds read low 0.97 | locus YML120C, strain ndi1, active compounds read low 0.987 | locus YMR058W, strain fet3, active compounds read low 0.975 | locus YMR125W, strain sto1, active compounds read low 0.995 | locus YMR129W, active compounds read low 0.966 | locus YMR205C, strain PFK2, active compounds read low 0.957 | locus YMR231W, strain pep5, active compounds read low 0.977 | locus YNL071W, strain lat1, active compounds read low 0.982 | locus YNL209W, strain ssb2, active compounds read low 0.988 | locus YNL248C, strain rpa49, active compounds read low 1.02 | locus YNL322C, strain KRE1 (second series), active compounds read low 0.969 | locus YNR049C, strain mso1, active compounds read low 0.973 | locus YOR001W, strain rrp6, active compounds read low 1.04 | locus YOR070C, strain gyp1, active compounds read low 1.03 | locus YOR080W, strain dia2, active compounds read low 0.982 | locus YOR083W, strain WHI5, active compounds read low 1.01 | locus YOR106W, strain vam3, active compounds read low 0.991 | locus YOR265W, strain rbl2, active compounds read low 0.992 | locus YOR270C, strain vph1, active compounds read low 0.856 | locus YOR290C, strain snf2, active compounds read low 0.895 | locus YPL051W, strain arl3, active compounds read low 0.993 | locus YPL078C, strain atp4, active compounds read low 0.99 | locus YPL106C, strain sse1, active compounds read low 0.985 | locus YPL240C, strain hsp82, active compounds read low 0.947
